From the supplement of paper PMC10933113
A number with no mark means an inactive call.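 The calls were made as follows: active = curve rank above 3; inactive = curve rank 0.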

These compounds were tested on KeratinoSens (HaCaT ARE-luciferase) cells (assay: Nrf2/ARE luciferase activation call in qHTS KeratinoSens assay (1 = active, 0 = inactive)).

Compound	Nrf2/ARE luciferase activation call
Cc1occc1C(=O)Nc1ccc(C(=O)N2CCC(F)(F)/C(=C\C(=O)N3CCC(N4CCCCC4)CC3)c3ccccc32)cc1.Cc1occc1C(=O)Nc1ccc(C(=O)N2CCC(F)(F)/C(=C\C(=O)N3CCC(N4CCCCC4)CC3)c3ccccc32)cc1.O=C(O)/C=C/C(=O)O	not active ARE inducer (skin sensitizer alert)
CN1CCN(CCCN2c3ccccc3Sc3ccc(Cl)cc32)CC1.O=C(O)/C=C\C(=O)O.O=C(O)/C=C\C(=O)O	not active ARE inducer (skin sensitizer alert)
CCOc1cc(N)c(Cl)cc1C(=O)NCC1CN(Cc2ccc(F)cc2)CCO1.O=C(O)CC(O)(CC(=O)O)C(=O)O (centres undefined)	not active ARE inducer (skin sensitizer alert)
CCC1=C[C@@H]2C[N@](C1)Cc1c([nH]c3ccccc13)[C@@](C(=O)OC)(c1cc3c(cc1OC)N(C)[C@H]1[C@@](O)(C(=O)OC)[C@H](OC(C)=O)[C@]4(CC)C=CCN5CC[C@]31[C@@H]54)C2.O=C(O)C(O)C(O)C(=O)O.O=C(O)C(O)C(O)C(=O)O	active ARE inducer (skin sensitizer alert)
O=C(O)/C=C/C(=O)O.O=C1c2ccccc2C(=O)N1CCc1noc(-c2ccc(CN3CCCCCC3)s2)n1	not active ARE inducer (skin sensitizer alert)
Nc1c2c(nc3ccccc13)CCCC2O.O=C(O)/C=C\C(=O)O (centres undefined)	not active ARE inducer (skin sensitizer alert)
O=C(O)/C=C/C(=O)O.OCCOCCN1CCN(C2=Nc3ccccc3Sc3ccccc32)CC1.OCCOCCN1CCN(C2=Nc3ccccc3Sc3ccccc32)CC1	not active ARE inducer (skin sensitizer alert)
CN1C(C)(C)CCCC1(C)C.O=C(O)[C@@H](O)[C@H](O)C(=O)O	not active ARE inducer (skin sensitizer alert)
CC(C)NCC(O)COc1ccc(COCCOC(C)C)cc1.CC(C)NCC(O)COc1ccc(COCCOC(C)C)cc1.O=C(O)/C=C/C(=O)O (centres undefined)	not active ARE inducer (skin sensitizer alert)
CN(C)CCOC(C)(c1ccccc1)c1ccccn1.O=C(O)CCC(=O)O (centres undefined)	not active ARE inducer (skin sensitizer alert)
CN(C)CC[C@@H](c1ccc(Br)cc1)c1ccccn1.O=C(O)/C=C\C(=O)O	not active ARE inducer (skin sensitizer alert)
O=C(O)/C=C\C(=O)O.O=C(O)/C=C\C(=O)O.c1cc(CN2CCCCC2)cc(OCCCNc2nc3ccccc3s2)c1	not active ARE inducer (skin sensitizer alert)
CN(C)CCOc1ccccc1Cc1ccccc1.O=C(O)CC(O)(CC(=O)O)C(=O)O	not active ARE inducer (skin sensitizer alert)
Cc1cc(C)[nH]c(=O)n1.O=C(Nc1ccc([N+](=O)[O-])cc1)Nc1ccc([N+](=O)[O-])cc1	not active ARE inducer (skin sensitizer alert)
CCC[N+]1(C)CCCC1.O=S(=O)([O-])C(F)(F)F	not active ARE inducer (skin sensitizer alert)
CCn1cc[n+](C)c1.Cc1ccc(S(=O)(=O)[O-])cc1	not active ARE inducer (skin sensitizer alert)
C[C@H](N)[C@H](O)c1cccc(O)c1.O=C(O)[C@@H](O)[C@@H](O)C(=O)O	not active ARE inducer (skin sensitizer alert)
C[NH+](C)CCC(c1ccc(Cl)cc1)c1ccccn1.O=C([O-])/C=C\C(=O)O (centres undefined)	not active ARE inducer (skin sensitizer alert)
CCCc1nn(C)c2c(=O)[nH]c(-c3cc(S(=O)(=O)N4CCN(C)CC4)ccc3OCC)nc12.O=C(O)CC(O)(CC(=O)O)C(=O)O	not active ARE inducer (skin sensitizer alert)
